Assay results as given in PubChem BioAssay (EPA / NIEHS).
“And” between values parts separate entries of the source, which are not always exact repeats. Equal entries are not always repeated. Inconclusive results are not listed. The source holds several records for some structures; these can differ, active in one and inactive in another. The source made the active and inactive calls. The calls were made as follows, unless noted: active = hit-call score of the fitted dose curve at least 0.9, where 1 is the maximum; inactive = score below 0.9.

Key:
[1] = CCTE_Shafer_MEA_dev_per_burst_spike_percent: CCTE's Neural Network Formation Assay for Percent of Spikes in a Burst, Shafer Lab (AID 2284032);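 as to AC50: fitted as a decrease in burst spike percentage below DMSO baseline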
Outline: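 Value is trapezoidal AUC over recordings on days 5, 7, 9 and 12 of the well-mean fraction of spikes falling in single-electrode bursts; rat cortical cultures exposed continuously from plating, treatment renewed DIV 5 and 9, fitted downward against DMSO.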

[2] = CCTE_Shafer_MEA_dev_active_electrodes_number: CCTE's Neural Network Formation Assay for Number of Active Electrodes, Shafer Lab (AID 2284040; active = hit-call score of the fitted dose curve at least 0.9, where 1 is the maximum;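 as to AC50: potency for loss of active electrodes versus DMSO so lower counts are hits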)
Outline: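 Developing rat cortical networks on MEAs, exposed DIV 0–12. Value is the AUC of active-electrode counts (≥5 spikes/min) from days 5, 7, 9, 12, relative to DMSO.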

[3] = CCTE_Shafer_MEA_dev_burst_rate: CCTE's Neural Network Formation Assay for Burst Rate, Shafer Lab (AID 2284042);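 as to AC50: potency for loss of burst rate below DMSO control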
Outline: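 Developmental network assay measuring how 12-day exposure of rat cortical neuron cultures alters bursting on extracellular MEA recordings. Values are AUC of well-mean burst rate across four recording days, relative to DMSO vehicle.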

[4] = CCTE_Shafer_MEA_dev_bursting_electrodes_number: CCTE's Neural Network Formation Assay for Number of Bursting Electrodes, Shafer Lab (AID 2284043; active = hit-call score of the fitted dose curve at least 0.9, where 1 is the maximum;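 as to AC50: potency is for loss of bursting electrodes relative to DMSO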)
Outline: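 Number of electrodes reaching ≥1 burst every 2 min was recorded at DIV 5, 7, 9 and 12 and collapsed as trapezoidal area under the curve. Cultures were rat cortical neurons on MEA plates, dosed continuously from plating with medium and treatment refreshed on DIV 5 and 9.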

[5] = CCTE_Shafer_MEA_dev_per_burst_interspike_interval: CCTE's Neural Network Formation Assay for Burst Interspike Interval, Shafer Lab (AID 2284044);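 as to AC50: potency for a decrease of within-burst interspike interval below DMSO level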
Outline: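 Spontaneous activity of maturing rat cortical networks is recorded on DIV 5, 7, 9 and 12 under chronic compound exposure beginning at plating. Endpoint: burst interspike interval well-mean, collapsed into trapezoidal AUC and fitted in the negative direction relative to DMSO.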

[6] = CCTE_Shafer_MEA_dev_burst_duration_mean: CCTE's Neural Network Formation Assay for Mean Burst Duration, Shafer Lab (AID 2284045);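 as to AC50: curve fitted for loss meaning shorter burst duration than DMSO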
Outline: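 Mean single-electrode burst duration (first to last spike), averaged over bursting electrodes per well, then integrated as area-under-curve across recordings at days 5, 7, 9 and 12. Rat cortical cultures on MEAs, compound present from plating, refreshed at feeds.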

[7] = CCTE_Shafer_MEA_dev_interburst_interval_mean: CCTE's Neural Network Formation Assay for Mean Interburst Interval, Shafer Lab (AID 2284046);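 also: well-mean interburst interval of bursting electrodes as AUC over four recording days; curve fitted for decrease in interburst interval relative to DMSO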
Outline: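 Network formation assay in primary rat cortical cultures, exposed from DIV 0 to 12. Mean interburst interval per well, integrated as AUC over four recordings.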

[8] = CCTE_Shafer_MEA_dev_network_spike_number: CCTE's Neural Network Formation Assay for Number of Network Spikes, Shafer Lab (AID 2284048);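 also: synchronized bursts across electrodes counted on days 5 7 9 12 and integrated as AUC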;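 as to AC50: fit as a loss of signal meaning fewer network spikes than DMSO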
Outline: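 Number of network spikes (coordinated firing across electrodes) recorded on days 5, 7, 9 and 12 and summarised as area under the curve. Rat cortical cultures on MEA, continuous compound exposure with full medium/treatment exchange at DIV 5 and 9.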

[9] = CCTE_Shafer_MEA_dev_network_spike_peak: CCTE's Neural Network Formation Assay for Mean Number of Electrodes in Network Spike, Shafer Lab (AID 2284049);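 as to AC50: fitted for loss of signal meaning fewer electrodes in network spikes than DMSO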
Outline: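 Rat cortical primary culture, 1.5 x 10^5 cells/well, 48-well MEA (16 electrodes/well). Dosing day 0 through DIV 12, full media/compound exchange DIV 5, 9. AxIS adaptive spike detection; AUC over days 5/7/9/12; loss-of-signal vs DMSO.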

DIO2 (gene 1734) = test: CCTE_GLTED_hDIO2: CCTE's human Deiodinase 2 (DIO2) Inhibition Assay, Great Lakes Toxicology and Ecology Division (GLTED) Lab (AID 2284050; active = hit-call score of the fitted dose curve at least 0.9, where 1 is the maximum)
Outline: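 Triplicate cell-free incubations (3 h) of human DIO2 with chemical preceded colorimetric Sandell-Kolthoff quantitation of liberated iodide; DMSO served as negative control for curve fitting.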

[10] = CCTE_Shafer_MEA_dev_spike_duration_mean: CCTE's Neural Network Formation Assay for Mean Spike Duration, Shafer Lab (AID 2284051);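 also: mean network spike duration pooled as area under curve over DIV 5 to 12 recordings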;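 as to AC50: potency for a decrease in mean network spike duration versus DMSO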
Outline: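 With DMSO as baseline, loss of mean network spike duration was scored from extracellular recordings of rat cortical neurons on MEA plates. Exposure spanned plating to DIV 12; the four recording days were collapsed into one AUC value.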

[11] = CCTE_Shafer_MEA_dev_network_spike_duration_std: CCTE's Neural Network Formation Assay for Standard Deviation of Network Spike Duration, Shafer Lab (AID 2284052);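 also: hits are decreases in network spike duration SD versus DMSO vehicle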
Outline: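 Developing networks of rat cortical neurons were exposed over twelve days in vitro on 48-well MEA plates. Trapezoidal AUC of recordings (DIV 5–12) was analysed for signal loss relative to DMSO vehicle.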

DIO3 (gene 1735) = test: CCTE_GLTED_hDIO3: CCTE's human Deiodinase 3 (DIO3) Inhibition Assay, Great Lakes Toxicology and Ecology Division (GLTED) Lab (AID 2284055; active = hit-call score of the fitted dose curve at least 0.9, where 1 is the maximum;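 as to AC50: potency is for inhibition seen as loss of released iodide signal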)
Outline: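 Steps: incubate adenovirus-produced hDIO3 with chemical for 3 hours; detect freed iodide via cerium-arsenic Sandell-Kolthoff colorimetry; compare with DMSO baseline.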

[12] = CCTE_Shafer_MEA_dev_LDH: CCTE's Lactate Dehydrogenase Assay for Cytotoxicity in the Neural Network Formation Assay, Shafer Lab (AID 2284068; active = hit-call score of the fitted dose curve at least 0.9, where 1 is the maximum;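 also: exposure for twelve days from plating with re-dosing on DIV 5 and 9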)
Outline: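 Developing rat cortical networks on MEA plates are exposed to compound for 12 days from plating. LDH activity is measured spectrophotometrically, with DMSO as baseline.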

[13] = CCTE_Deisenroth_AIME_384WELL_CTox_Active: Cytotoxicity Assessment (CTOX) in CCTE's 384-well Estrogen Receptor Transactivation Assay with AIME metabolic competence (metabolism positive), Deisenroth Lab (AID 2284037; active = hit-call score of the fitted dose curve at least 0.9, where 1 is the maximum;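 also: chemicals first conditioned 2 h by alginate-bound induced rat liver S9 before cells; activity means signal loss indicating cell death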)
Outline: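 Cytotoxicity in VM7Luc4E2 breast cells, 24 hour, measured as protease-substrate fluorescence loss, after 2-hour metabolic conditioning with induced rat hepatic S9 in alginate microspheres. Concentrations 0.002 - 200 uM, 10 points, bidirectional fitting.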

[14] = CCTE_Deisenroth_AIME_384WELL_CTox_Inactive: Cytotoxicity Assessment (CTOX) in CCTE's 384-well Estrogen Receptor Transactivation Assay without AIME metabolic competence (metabolism negative), Deisenroth Lab (AID 2284039; active = hit-call score of the fitted dose curve at least 0.9, where 1 is the maximum;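 also: cell viability via live-cell protease substrate cleaved to fluorescent probe; cells exposed 24 h to medium preincubated 2 h with alginate-water beads without S9; loss of fluorescence signal means loss of viability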)
Outline: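 Fluorescence from a live-cell protease substrate, read after 24 h in VM7Luc4E2 cells, indicated viability. Test medium came from a 2 h AIME step without hepatic S9 (alginate-water microspheres); concentrations spanned 0.002 - 200 uM, single technical replicate per run.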

[15] = molecular target: Estrogen receptor (Homo sapiens) (UniProt P03372); test: CCTE_Deisenroth_AIME_384WELL_LUC_Shift: CCTE's 384-well Estrogen Receptor Transactivation Assay with AIME metabolic competence data shift (ERTA luciferase; difference in metabolism positive and negative), Deisenroth Lab (AID 2284041);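 also: shift is response with S9 minus without S9 so positive means metabolism raised ER signal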
Estrogen receptor (Homo sapiens), sequence (P03372 whole entry, looked up): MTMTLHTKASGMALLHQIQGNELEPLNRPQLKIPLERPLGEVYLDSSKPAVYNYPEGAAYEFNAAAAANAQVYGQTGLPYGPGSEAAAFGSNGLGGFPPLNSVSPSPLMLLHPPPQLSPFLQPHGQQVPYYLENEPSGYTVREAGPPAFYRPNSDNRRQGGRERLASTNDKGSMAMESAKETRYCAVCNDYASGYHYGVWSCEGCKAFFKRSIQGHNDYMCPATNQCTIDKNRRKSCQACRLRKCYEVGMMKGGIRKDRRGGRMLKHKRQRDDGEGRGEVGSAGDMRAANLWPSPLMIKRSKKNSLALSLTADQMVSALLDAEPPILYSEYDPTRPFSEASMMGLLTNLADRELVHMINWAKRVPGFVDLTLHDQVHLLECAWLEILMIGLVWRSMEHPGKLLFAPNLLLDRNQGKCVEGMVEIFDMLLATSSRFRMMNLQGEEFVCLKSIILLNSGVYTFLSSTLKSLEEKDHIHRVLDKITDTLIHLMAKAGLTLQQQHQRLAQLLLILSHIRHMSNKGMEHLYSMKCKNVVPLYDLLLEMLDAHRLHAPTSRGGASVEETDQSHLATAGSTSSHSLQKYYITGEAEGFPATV
Outline: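 Test chemicals (0.002–200 uM, 10-point) were pre-incubated 2 h with alginate microspheres containing phenobarbital/beta-naphthoflavone-induced male Sprague Dawley rat liver S9 or water, then medium was transferred to VM7Luc4E2 cells for 24 h luciferase readout; shift = S9-positive minus S9-negative normalized response.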

[16] = UKN5_HCS_SBAD2_cell_viability: Viability Assessment in the University of Konstanz (UKN) Leist Lab Neurite Outgrowth Assay in human iPSC-derived immature Dorsal Root Ganglia Neurons (UKN5) (AID 2284056)
Outline: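 iPSC-derived immature peripheral neurons (SBAD2) seeded on Matrigel with CHIR99021, SU5402 and DAPT, dosed 1 h later for 24 h. Viability from Hoechst H-33342 and calcein-AM live staining, high-content imaging; bidirectional fit versus DMSO.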

[17] = molecular target: Estrogen receptor (Homo sapiens) (UniProt P03372); test: CCTE_Deisenroth_AIME_384WELL_LUC_Inactive: CCTE's 384-well Estrogen Receptor Transactivation Assay without AIME metabolic competence (ERTA luciferase; metabolism negative), Deisenroth Lab (AID 2284038; active = hit-call score of the fitted dose curve at least 0.9, where 1 is the maximum;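 also: VM7Luc4E2 breast cells given medium preincubated 2 h with S9-free microspheres; hits raise estrogen receptor luciferase signal so potencies reflect agonists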)
Outline: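 Metabolism-negative mode: AIME lids stamped in alginate-water, no hepatic S9. 2 h chemical incubation → medium onto VM7Luc4E2 ERTA, 24 h. Readout luciferase luminescence; gain-of-signal fit vs 17beta-estradiol. Conc. 0.002 - 200 uM.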

Measured: AC50

O=C(O)C(F)(F)C(F)(F)C(F)(F)C(F)(F)C(F)(F)C(F)(F)C(F)(F)C(F)(F)C(F)(F)C(F)(F)F
active: DIO2 (gene 1734) 50 µM and 53.2 µM | DIO3 (gene 1735) 19.9 µM and 25.1 µM
not listed: [13] | [14] | [15] | [16] | [17]
inactive: all other assays above

ClC1(Cl)C2(Cl)C3(Cl)C4(Cl)C(Cl)(Cl)C5(Cl)C3(Cl)C1(Cl)C5(Cl)C24Cl (stereo not drawn)
active: [1] 3.9 µM | [2] 2.07 µM | [3] 2.64 µM | [4] 1.62 µM | [5] 1.58 µM | [7] 3.37 µM | [8] 888 nM | [9] 2.32 µM | [10] 2.35 µM | [11] 1.03 µM | [12] 1.92 µM
inactive: [6]

CC(C)(c1ccccc1)c1ccc(O)c(C(C)(C)c2ccccc2)c1
active: [13] 93.9 µM | [14] 64.6 µM | DIO2 (gene 1734) 91.9 µM | DIO3 (gene 1735) 17.3 µM
inactive: [15]

O=C(O)C(F)(F)C(F)(F)C(F)(F)C(F)(F)C(F)(F)C(F)(F)F
inactive: [1] | [14] | [3] | [5] | [6] | [7] | [8] | [9] | [10] | [11]

CCOP(=S)(OCC)Oc1nc(Cl)c(Cl)cc1Cl
inactive: [3] | [5] | [6] | [7] | [8] | [11] | [16]
active: [1] 23.3 µM and 15 µM and 21.4 µM | [2] 22.5 µM and 6.77 µM and 22.1 µM | [3] 17.1 µM | [4] 23.2 µM and 4.58 µM and 21.5 µM | [5] 15.7 µM and 5.07 µM | [7] 15.2 µM and 15 µM | [8] 23 µM and 3.97 µM | [9] 23 µM and 10 µM and 23.1 µM | [10] 23 µM and 15 µM and 21.7 µM | [11] 22.7 µM | [12] 13.2 µM and 13.7 µM and 24.3 µM

CC(C)(C)CC(C)(C)c1ccc(O)cc1
active: DIO2 (gene 1734) 105 µM | DIO3 (gene 1735) 82 µM

CC12CC1(C)C(=O)N(c1cc(Cl)cc(Cl)c1)C2=O (stereo not drawn)
inactive: DIO2 (gene 1734) | DIO3 (gene 1735)

O=C1C(Cl)=C(Cl)C(=O)c2ccccc21
inactive: [15]
active: [13] 163 µM | [14] 189 µM | DIO2 (gene 1734) 26.8 µM | DIO3 (gene 1735) 11.3 µM

C=CC(=O)OCCCCCC(C)C
active: DIO2 (gene 1734) 21.1 µM | DIO3 (gene 1735) 35.4 µM

c1cc[c]([Hg][c]2ccccc2)cc1
inactive: [17] | [14]
active: [15] 0.365 µM

Cl/C=C\C[N+]12CN3CN(CN(C3)C1)C2
active: DIO3 (gene 1735) 100 µM
inactive: DIO2 (gene 1734)

CCCCCCCCc1ccc(O)cc1
active: DIO2 (gene 1734) 151 µM | DIO3 (gene 1735) 19.9 µM

CCC(C)(C)c1ccc(O)c(C(C)(C)CC)c1
active: [13] 102 µM | [14] 75 µM | DIO2 (gene 1734) 79 µM | DIO3 (gene 1735) 18.9 µM
inactive: [15]

Oc1cccc2cccnc12
inactive: [13] | [14]

CC(=O)[O][Hg][c]1ccccc1
inactive: [15]
active: [1] 0.0114 µM | [13] 66.1 µM | [14] 46.3 µM | [2] 0.0146 µM | [3] 0.0117 µM | [4] 0.0108 µM | [5] 0.0154 µM | [6] 0.00963 µM | [7] 0.00958 µM | [8] 9.11 nM | [9] 0.0145 µM | [10] 0.0121 µM | [11] 0.0112 µM | [12] 0.0183 µM

CCC(=O)C(CC(C)N(C)C)(c1ccccc1)c1ccccc1 (stereo not drawn)
active: [1] 7.25 µM | [2] 3.55 µM | [3] 4.16 µM | [4] 4.45 µM | [5] 6.65 µM | [7] 4.24 µM | [9] 4.26 µM | [10] 3.49 µM | [12] 7.25 µM
inactive: [6] | [8] | [11]

CC1(C)CCC(Cc2ccc(Cl)cc2)C1(O)Cn1cncn1 (stereo not drawn)
active: [13] 120 µM | [14] 119 µM
inactive: [15]

CC(C)(c1ccc(OCC2CO2)cc1)c1ccc(OCC2CO2)cc1 (stereo not drawn)
active: DIO2 (gene 1734) 3.76 µM | DIO3 (gene 1735) 3.62 µM

Clc1ccc(COC(Cn2ccnc2)c2ccc(Cl)cc2Cl)cc1 (stereo not drawn)
active: DIO2 (gene 1734) 95.2 µM
inactive: DIO3 (gene 1735)

C=C(C)C(=O)[O][Sn]([CH2]CCC)([CH2]CCC)[CH2]CCC
active: [1] 0.0389 µM | [2] 0.0266 µM | [3] 0.0225 µM | [4] 0.0199 µM | [5] 0.0336 µM | [6] 0.0266 µM | [7] 0.0482 µM | [8] 21.8 nM | [9] 0.0394 µM | [10] 0.0312 µM | [11] 0.013 µM | [16] 0.246 µM | [12] 1.98 µM

Cn1sc(Cl)cc1=O
active: [1] 4.02 µM | [2] 4.47 µM | [3] 5.73 µM | [4] 5.1 µM | [5] 7.73 µM | [6] 7.64 µM | [7] 7.54 µM | [8] 4450 nM | [9] 3.57 µM | [10] 7.62 µM | [11] 1.84 µM | [12] 4.61 µM
